Among the data in PubChem BioAssay AID1159580 (chemical genetic matrix, 2015) are normalized growth values, retold here.

The experiment is described as follows: chemical genetic growth profiling, strain panel (AID 1159580).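 Further: tested at 20 µM; growth read once vehicle control cultures reached saturation at 30 °C; 1 = growth at the plate median or of vehicle wells; lower values mean less growth of the strain.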 Conditions: S. cerevisiae deletion strains, growth OD.
Setting [1] is: locus YAL040C, strain CLN3, hits give low values.
[2] abbreviates: locus YCL061C, strain MRC1 (second series), hits give low values.
The mark [3] stands for this setting: locus YDR363W, strain ESC2, hits give low values.
Where [4] appears, read: locus YER002W, strain NOP16, hits give low values.
[5] abbreviates: locus YMR307W, strain GAS1, hits give low values.
Where [6] appears, read: locus YNL128W, strain TEP1, hits give low values.
Setting [7] is: locus YNL175C, strain NOP13, hits give low values.
The mark [8] stands for this setting: locus YNL197C, strain WHI3, hits give low values.
The mark [9] stands for this setting: locus YNL224C, strain SQS1, hits give low values.
The mark [10] stands for this setting: locus YOR083W, strain WHI5 (second series), hits give low values.

Molecules are shown by their SMILES. In all, about 5,500 compounds went through this assay and about 2,000 (36%) were called active. Another 18% or so got no clear call; they are omitted. This is one part of the list. A number with no mark means an inactive call. No stated cut-off is given here; in the data, active means normalized growth mostly below about 0.91 (no sharp cut-off); inconclusive means no clear call, values can overlap the other calls; inactive means mostly above about 0.92.

For the compound `C[C@]12C=CC(=O)C=C1CC[C@@H]1C2=CC[C@]2(C)[C@@H](C(=O)CN3CCN(c4cc(N5CCCC5)nc(N5CCCC5)n4)CC3)CC[C@@H]12`, the normalized growth is 0.97 (locus YAL013W, strain DEP1, hits give low values); 0.998 under setting [1]; 0.976 under setting [2]; 0.964 under setting [3]; 1.01 under setting [4]; 0.995 (locus YGR078C, strain PAC10, hits give low values). The normalized growth was 0.993 (locus YMR263W, strain SAP30, hits give low values); 0.998 under setting [5]; 1.03 under setting [6]; 1.02 under setting [7]; 1.04 under setting [8]; 1.01 under setting [9]. Moreover, under setting [10], the normalized growth was 1.01.

Turning to `Cc1c(C)c2c(c(C)c1O)CCC(C)(CN1CCN(c3cc(N4CCCC4)nc(N4CCCC4)n3)CC1)O2` (centres undefined), the normalized growth by setting is: under setting [1], 0.579 (active); under setting [2], 0.993; (locus YDR150W, strain NUM1, hits give low values) 0.997; under setting [3], 0.96; under setting [4], 1.15 [resistant] (active); (locus YGR229C, strain SMI1, hits give low values) 0.944. Further, the normalized growth runs as follows: (locus YJR075W, strain HOC1, hits give low values) 0.959; under setting [5], 1; under setting [6], 1.07; (locus YNL153C, strain GIM3, hits give low values) 0.995; under setting [7], 1.09 [resistant] (active); under setting [8], 1.08. Further, the normalized growth is 1.07 under setting [9]; 0.961 (locus YNL322C, strain KRE1, hits give low values); 1.04 under setting [10]; 0.891 (locus YPL055C, strain LGE1, hits give low values).
